# What was measured:
# Assay in all cases: DAPPL (digital affinity profiling via proximity ligation, sequencing); 10 mM Tris-HCl pH 7.5, 50 mM NaCl, 1 mM DTT, 4% glycerol, room temperature, 30 min; GST-TFs on glutathione beads, 16-mer random dsDNA library, 0.1% formaldehyde crosslink after washing; high values mean tight binding
# FLI1 = target: T1, FLI1 (Homo sapiens, UniProt Q01543 1-452); settings: protein: recombinant; tags: N-terminal GST; dsDNA, one strand shown
# T1 sequence: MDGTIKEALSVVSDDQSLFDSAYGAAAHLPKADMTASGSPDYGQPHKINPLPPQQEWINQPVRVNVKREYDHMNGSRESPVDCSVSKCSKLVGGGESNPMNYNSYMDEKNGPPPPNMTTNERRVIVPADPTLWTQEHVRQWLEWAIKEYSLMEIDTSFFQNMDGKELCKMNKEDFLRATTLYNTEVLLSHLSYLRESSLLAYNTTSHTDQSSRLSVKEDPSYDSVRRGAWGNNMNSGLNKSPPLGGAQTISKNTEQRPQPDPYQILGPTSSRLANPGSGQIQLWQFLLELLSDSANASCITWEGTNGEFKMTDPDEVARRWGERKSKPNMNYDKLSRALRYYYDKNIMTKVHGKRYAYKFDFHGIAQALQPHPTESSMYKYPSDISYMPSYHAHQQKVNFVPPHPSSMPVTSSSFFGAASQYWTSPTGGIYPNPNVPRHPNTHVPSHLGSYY
# How it was run: (§1)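 Human transcription factors fused to GST were expressed in yeast, captured on glutathione beads, given DNA barcodes and pooled with a GST-only negative control. Pools were incubated with 200 nmole of a 16-mer random double-stranded DNA library in Tris/NaCl/DTT/glycerol buffer at room temperature for 30 min. They were then washed, crosslinked with 0.1% formaldehyde, proximity-ligated (BsaI/T4 ligase, 1 h, 37 °C), PCR-amplified and sequenced on an Illumina NextSeq500. Binding signal is each 6-mer's read frequency for a factor divided by its frequency for the GST control.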
# ELK1 = target: T2, ELK1 (Homo sapiens, UniProt P19419 1-428); settings: protein: recombinant; tags: N-terminal GST; dsDNA, one strand shown
# T2 sequence: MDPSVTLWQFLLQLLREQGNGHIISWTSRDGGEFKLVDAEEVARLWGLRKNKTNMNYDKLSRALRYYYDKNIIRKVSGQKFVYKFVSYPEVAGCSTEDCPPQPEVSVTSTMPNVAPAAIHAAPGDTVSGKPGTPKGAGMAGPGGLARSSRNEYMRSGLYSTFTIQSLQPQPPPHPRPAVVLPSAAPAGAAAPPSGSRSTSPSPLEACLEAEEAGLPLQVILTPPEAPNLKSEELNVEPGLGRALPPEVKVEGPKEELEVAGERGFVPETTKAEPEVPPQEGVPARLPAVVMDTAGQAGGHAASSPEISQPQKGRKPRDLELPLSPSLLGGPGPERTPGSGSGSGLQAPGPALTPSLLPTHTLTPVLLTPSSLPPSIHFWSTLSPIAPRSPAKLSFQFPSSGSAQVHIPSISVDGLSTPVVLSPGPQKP
# How it was run: as §1
# GABPA = target: T3, GABPA (Homo sapiens, UniProt Q06546 1-454); settings: protein: recombinant; tags: N-terminal GST; dsDNA, one strand shown
# T3 sequence: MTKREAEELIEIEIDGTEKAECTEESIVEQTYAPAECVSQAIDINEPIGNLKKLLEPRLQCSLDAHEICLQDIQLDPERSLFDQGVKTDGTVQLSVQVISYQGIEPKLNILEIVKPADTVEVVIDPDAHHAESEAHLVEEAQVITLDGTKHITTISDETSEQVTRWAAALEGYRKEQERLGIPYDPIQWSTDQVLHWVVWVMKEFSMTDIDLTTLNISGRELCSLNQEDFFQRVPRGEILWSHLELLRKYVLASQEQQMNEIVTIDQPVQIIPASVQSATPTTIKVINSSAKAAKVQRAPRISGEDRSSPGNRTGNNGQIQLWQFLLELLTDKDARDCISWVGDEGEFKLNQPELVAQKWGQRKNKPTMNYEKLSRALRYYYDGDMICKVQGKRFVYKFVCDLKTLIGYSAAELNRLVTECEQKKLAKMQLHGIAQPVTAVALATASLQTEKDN
# How it was run: as §1
# ERG = target: T4, ERG (Homo sapiens, UniProt P11308 1-479); settings: protein: recombinant; tags: N-terminal GST; dsDNA, one strand shown
# T4 sequence: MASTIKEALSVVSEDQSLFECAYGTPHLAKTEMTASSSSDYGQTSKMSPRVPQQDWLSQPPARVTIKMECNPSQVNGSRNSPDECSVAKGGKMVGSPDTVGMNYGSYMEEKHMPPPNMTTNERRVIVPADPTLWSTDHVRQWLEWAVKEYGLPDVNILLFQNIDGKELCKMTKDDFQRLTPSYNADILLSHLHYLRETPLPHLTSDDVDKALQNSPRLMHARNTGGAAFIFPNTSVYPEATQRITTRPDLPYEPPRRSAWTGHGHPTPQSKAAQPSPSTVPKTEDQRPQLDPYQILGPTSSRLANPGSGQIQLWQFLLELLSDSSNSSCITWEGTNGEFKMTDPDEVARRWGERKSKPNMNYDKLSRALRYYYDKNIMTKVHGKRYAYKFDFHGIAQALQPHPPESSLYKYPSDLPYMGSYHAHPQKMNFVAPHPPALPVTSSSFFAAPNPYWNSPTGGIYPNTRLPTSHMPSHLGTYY
# How it was run: as §1
# ELF1 = ELF1 (Homo sapiens, UniProt P32519 1-619); settings: protein: recombinant; tags: N-terminal GST; dsDNA, one strand shown
# ELF1, sequence (P32519 whole entry): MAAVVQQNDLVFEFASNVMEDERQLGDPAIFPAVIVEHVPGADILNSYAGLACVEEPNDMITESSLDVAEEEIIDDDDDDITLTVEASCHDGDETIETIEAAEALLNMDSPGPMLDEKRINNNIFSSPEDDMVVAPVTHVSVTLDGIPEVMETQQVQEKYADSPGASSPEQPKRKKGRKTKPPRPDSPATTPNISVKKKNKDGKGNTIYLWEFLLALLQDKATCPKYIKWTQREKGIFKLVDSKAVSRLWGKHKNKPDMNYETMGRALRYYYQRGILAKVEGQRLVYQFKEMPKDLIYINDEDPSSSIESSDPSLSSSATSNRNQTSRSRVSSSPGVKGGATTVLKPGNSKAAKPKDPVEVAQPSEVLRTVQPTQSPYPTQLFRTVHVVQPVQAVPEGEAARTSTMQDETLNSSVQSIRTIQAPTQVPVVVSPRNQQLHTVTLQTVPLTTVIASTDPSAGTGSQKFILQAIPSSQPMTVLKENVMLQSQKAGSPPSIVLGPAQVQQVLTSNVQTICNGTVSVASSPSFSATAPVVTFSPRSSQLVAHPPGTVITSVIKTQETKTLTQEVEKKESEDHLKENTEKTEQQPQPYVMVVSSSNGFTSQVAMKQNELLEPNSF
# How it was run: as §1
# EHF = target: T5, EHF (Homo sapiens, UniProt Q9NZC4 1-300); settings: protein: recombinant; tags: N-terminal GST; dsDNA, one strand shown
# T5 sequence: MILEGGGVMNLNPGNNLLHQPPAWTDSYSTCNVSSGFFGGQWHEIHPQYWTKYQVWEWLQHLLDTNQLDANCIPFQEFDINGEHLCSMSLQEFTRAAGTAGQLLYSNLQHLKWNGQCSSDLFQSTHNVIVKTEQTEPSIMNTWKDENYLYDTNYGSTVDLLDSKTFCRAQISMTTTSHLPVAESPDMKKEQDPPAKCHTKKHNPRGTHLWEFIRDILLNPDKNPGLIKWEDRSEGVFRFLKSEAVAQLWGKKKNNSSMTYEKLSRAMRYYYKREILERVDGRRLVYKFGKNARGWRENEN
# How it was run: as §1
# SPI1 = SPI1 (Homo sapiens, UniProt P17947 1-270); settings: protein: recombinant; tags: N-terminal GST; dsDNA, one strand shown
# How it was run: as §1
# SPIB = SPIB (Homo sapiens, UniProt Q01892 1-262); settings: protein: recombinant; tags: N-terminal GST; dsDNA, one strand shown
# SPIB, sequence (Q01892 whole entry): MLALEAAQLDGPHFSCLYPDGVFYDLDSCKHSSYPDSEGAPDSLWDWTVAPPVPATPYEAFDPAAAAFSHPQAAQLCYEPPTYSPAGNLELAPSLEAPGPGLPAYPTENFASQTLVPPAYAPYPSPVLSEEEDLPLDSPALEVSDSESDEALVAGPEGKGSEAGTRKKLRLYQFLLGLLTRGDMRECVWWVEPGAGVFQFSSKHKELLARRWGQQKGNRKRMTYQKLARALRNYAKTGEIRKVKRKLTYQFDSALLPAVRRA
# How it was run: as §1
# ELK3 = target: T6, ELK3 (Homo sapiens, UniProt P41970 1-407); settings: protein: recombinant; tags: N-terminal GST; dsDNA, one strand shown
# T6 sequence: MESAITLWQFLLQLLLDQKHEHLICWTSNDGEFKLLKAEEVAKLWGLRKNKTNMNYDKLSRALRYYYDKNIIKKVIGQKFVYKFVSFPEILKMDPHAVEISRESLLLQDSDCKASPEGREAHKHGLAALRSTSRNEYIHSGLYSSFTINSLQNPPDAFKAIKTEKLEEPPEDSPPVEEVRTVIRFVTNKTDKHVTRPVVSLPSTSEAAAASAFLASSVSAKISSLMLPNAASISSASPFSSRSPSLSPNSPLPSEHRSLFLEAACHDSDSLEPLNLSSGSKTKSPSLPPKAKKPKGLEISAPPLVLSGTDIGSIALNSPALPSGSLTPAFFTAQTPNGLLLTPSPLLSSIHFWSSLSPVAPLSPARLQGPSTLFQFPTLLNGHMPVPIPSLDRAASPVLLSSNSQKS
# How it was run: as §1
# FEV = target: T7, FEV (Homo sapiens, UniProt Q99581 1-238); settings: protein: recombinant; tags: N-terminal GST; dsDNA, one strand shown
# T7 sequence: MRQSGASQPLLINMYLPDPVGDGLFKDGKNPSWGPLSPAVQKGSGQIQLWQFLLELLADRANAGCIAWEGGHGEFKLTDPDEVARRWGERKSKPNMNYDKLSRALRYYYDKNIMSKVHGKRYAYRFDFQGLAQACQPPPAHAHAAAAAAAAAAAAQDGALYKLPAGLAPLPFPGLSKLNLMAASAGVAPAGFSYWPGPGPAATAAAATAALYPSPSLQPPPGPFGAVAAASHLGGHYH
# How it was run: as §1
# ETV5 = ETV5 (Homo sapiens, UniProt P41161 1-510); settings: protein: recombinant; tags: N-terminal GST; dsDNA, one strand shown
# ETV5, sequence (P41161 whole entry): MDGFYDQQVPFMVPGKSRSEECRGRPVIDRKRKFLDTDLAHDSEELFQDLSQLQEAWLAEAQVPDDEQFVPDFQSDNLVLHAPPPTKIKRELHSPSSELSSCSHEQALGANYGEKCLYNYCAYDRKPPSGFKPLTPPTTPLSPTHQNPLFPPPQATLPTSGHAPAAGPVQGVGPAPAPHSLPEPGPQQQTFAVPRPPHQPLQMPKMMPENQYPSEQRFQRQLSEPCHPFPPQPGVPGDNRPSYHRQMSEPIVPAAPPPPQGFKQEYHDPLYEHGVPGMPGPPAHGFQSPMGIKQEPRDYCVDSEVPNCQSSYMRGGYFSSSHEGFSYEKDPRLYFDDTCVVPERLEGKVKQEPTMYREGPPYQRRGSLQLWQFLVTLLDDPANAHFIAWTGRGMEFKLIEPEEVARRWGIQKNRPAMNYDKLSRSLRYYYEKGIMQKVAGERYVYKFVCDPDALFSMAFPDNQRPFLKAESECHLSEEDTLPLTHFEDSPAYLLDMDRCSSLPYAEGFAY
# How it was run: as §1
# HSF1 = HSF1 (Homo sapiens, UniProt Q00613 1-529); settings: protein: recombinant; tags: N-terminal GST; chain copies: 3; dsDNA, one strand shown
# HSF1, sequence (Q00613 whole entry): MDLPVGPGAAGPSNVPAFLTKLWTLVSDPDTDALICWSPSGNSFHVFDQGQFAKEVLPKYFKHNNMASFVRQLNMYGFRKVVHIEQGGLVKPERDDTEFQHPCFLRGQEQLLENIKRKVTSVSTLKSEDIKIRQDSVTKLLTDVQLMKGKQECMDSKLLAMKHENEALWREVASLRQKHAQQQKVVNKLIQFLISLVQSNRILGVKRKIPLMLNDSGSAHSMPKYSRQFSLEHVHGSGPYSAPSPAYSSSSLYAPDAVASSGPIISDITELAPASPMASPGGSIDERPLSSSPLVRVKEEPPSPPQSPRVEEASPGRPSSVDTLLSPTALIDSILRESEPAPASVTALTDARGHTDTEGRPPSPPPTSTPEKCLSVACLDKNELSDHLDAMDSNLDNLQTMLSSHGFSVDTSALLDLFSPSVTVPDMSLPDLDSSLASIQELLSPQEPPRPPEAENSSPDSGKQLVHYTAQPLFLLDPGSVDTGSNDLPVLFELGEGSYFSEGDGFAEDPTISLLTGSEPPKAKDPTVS
# How it was run: as §1
# SPIC = target: T8, SPIC (Homo sapiens, UniProt Q8N5J4 1-248); settings: protein: recombinant; tags: N-terminal GST; dsDNA, one strand shown
# T8 sequence: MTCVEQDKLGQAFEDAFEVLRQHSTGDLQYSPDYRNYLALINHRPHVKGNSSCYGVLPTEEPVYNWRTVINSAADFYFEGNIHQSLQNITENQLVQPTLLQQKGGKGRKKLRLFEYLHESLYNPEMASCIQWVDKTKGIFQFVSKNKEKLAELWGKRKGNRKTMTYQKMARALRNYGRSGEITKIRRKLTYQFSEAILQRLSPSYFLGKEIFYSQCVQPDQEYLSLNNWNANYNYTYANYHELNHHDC
# How it was run: as §1
# ELF4 = ELF4 (Homo sapiens, UniProt Q99607 1-663); settings: protein: recombinant; tags: N-terminal GST; dsDNA, one strand shown
# ELF4, sequence (Q99607 whole entry): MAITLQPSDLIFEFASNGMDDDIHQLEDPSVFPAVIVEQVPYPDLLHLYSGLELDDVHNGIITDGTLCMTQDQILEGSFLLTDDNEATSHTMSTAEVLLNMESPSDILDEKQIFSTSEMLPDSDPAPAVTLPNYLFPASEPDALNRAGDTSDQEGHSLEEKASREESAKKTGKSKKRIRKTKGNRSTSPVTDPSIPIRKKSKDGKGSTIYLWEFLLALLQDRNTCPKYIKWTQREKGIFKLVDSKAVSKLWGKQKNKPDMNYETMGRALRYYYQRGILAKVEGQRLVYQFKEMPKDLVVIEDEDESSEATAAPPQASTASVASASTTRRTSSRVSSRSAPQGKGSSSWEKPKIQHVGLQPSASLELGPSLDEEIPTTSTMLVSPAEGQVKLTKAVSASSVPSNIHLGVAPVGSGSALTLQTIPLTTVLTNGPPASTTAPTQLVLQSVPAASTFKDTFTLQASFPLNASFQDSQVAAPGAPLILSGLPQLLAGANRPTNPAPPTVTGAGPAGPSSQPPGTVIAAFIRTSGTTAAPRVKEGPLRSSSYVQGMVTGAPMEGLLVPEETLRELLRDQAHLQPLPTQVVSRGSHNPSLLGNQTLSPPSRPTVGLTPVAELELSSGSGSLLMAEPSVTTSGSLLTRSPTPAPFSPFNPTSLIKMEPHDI
# How it was run: as §1
# ELK4 = target: T9, ELK4 (Homo sapiens, UniProt P28324-2 1-405); settings: protein: recombinant; tags: N-terminal GST; dsDNA, one strand shown
# T9 sequence: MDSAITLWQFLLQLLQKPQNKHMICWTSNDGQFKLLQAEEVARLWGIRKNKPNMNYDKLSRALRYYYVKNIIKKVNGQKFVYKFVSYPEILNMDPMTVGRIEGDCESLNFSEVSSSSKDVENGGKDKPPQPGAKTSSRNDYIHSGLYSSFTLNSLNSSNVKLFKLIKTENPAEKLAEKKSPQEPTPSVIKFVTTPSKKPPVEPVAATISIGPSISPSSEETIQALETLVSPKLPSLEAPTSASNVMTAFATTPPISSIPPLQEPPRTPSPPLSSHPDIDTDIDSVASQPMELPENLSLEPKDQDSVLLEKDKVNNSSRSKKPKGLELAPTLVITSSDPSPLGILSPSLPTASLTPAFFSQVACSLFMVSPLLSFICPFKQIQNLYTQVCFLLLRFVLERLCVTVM
# How it was run: as §1
# ETV2 = target: T10, ETV2 (Homo sapiens, UniProt O00321 1-342); settings: protein: recombinant; tags: N-terminal GST; dsDNA, one strand shown
# T10 sequence: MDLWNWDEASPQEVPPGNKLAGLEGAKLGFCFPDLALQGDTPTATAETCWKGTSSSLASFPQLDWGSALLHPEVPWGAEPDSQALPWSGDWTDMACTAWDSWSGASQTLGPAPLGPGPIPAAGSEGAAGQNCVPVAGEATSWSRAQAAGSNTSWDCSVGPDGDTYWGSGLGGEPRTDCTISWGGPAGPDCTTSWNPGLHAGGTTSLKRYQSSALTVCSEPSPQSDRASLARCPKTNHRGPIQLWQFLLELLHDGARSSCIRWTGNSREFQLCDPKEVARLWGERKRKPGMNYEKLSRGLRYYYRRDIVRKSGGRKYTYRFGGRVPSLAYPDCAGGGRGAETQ
# How it was run: as §1
# ELF3 = target: T11, ELF3 (Homo sapiens, UniProt P78545 1-371); settings: protein: recombinant; tags: N-terminal GST; dsDNA, one strand shown
# T11 sequence: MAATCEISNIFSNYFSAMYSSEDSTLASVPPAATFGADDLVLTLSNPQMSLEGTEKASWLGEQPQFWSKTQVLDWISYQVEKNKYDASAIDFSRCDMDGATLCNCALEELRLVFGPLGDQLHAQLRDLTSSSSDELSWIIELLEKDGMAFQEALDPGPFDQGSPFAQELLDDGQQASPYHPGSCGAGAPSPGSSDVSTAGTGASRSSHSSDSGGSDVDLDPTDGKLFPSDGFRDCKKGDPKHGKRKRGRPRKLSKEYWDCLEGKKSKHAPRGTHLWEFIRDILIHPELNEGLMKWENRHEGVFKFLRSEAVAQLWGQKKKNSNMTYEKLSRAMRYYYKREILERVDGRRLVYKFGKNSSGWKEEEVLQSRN
# How it was run: as §1
# CRX = CRX (Homo sapiens, UniProt O43186 1-299); settings: protein: recombinant; tags: N-terminal GST; dsDNA, one strand shown
# CRX, sequence (O43186 whole entry): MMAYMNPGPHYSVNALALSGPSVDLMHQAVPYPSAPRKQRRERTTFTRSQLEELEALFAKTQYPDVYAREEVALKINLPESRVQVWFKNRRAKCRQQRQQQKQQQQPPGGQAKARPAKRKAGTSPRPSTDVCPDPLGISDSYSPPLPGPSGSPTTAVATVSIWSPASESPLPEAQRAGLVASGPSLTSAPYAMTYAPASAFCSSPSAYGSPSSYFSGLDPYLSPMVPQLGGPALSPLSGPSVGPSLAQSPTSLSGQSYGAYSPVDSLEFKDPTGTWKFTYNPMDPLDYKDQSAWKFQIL
# How it was run: as §1
# ETV1 = ETV1 (Homo sapiens, UniProt P50549 1-477); settings: protein: recombinant; tags: N-terminal GST; dsDNA, one strand shown
# ETV1, sequence (P50549 whole entry): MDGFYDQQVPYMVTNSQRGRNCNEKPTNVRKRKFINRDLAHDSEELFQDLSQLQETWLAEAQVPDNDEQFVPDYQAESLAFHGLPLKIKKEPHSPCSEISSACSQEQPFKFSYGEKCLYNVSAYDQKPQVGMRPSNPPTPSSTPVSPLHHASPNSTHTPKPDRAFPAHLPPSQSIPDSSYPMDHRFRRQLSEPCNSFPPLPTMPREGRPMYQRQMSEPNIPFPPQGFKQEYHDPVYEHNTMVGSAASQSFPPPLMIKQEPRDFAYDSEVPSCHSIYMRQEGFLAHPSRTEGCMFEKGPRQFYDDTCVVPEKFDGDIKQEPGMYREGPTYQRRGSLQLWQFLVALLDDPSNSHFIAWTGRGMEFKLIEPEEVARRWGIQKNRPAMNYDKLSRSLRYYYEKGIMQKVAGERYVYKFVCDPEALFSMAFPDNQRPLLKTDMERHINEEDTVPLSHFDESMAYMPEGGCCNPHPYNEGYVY
# How it was run: as §1
sequence,measurement,setting,value
CCTTCC,binding signal,FLI1,"2.45 fold enrichment (6-mer frequency, TF over GST control)"
same,binding signal,ELK1,"2.68 fold enrichment (6-mer frequency, TF over GST control)"
same,binding signal,GABPA,"2.22 fold enrichment (6-mer frequency, TF over GST control)"
same,binding signal,ERG,"3.03 fold enrichment (6-mer frequency, TF over GST control)"
same,binding signal,ELF1,"2.39 fold enrichment (6-mer frequency, TF over GST control)"
same,binding signal,EHF,"2.75 fold enrichment (6-mer frequency, TF over GST control)"
same,binding signal,SPI1,"2.48 fold enrichment (6-mer frequency, TF over GST control)"
same,binding signal,SPIB,"2.75 fold enrichment (6-mer frequency, TF over GST control)"
same,binding signal,ELK3,"2.47 fold enrichment (6-mer frequency, TF over GST control)"
same,binding signal,FEV,"2.78 fold enrichment (6-mer frequency, TF over GST control)"
same,binding signal,ETV5,"2.73 fold enrichment (6-mer frequency, TF over GST control)"
same,binding signal,HSF1,"1.81 fold enrichment (6-mer frequency, TF over GST control)"
same,binding signal,SPIC,"2.36 fold enrichment (6-mer frequency, TF over GST control)"
same,binding signal,ELF4,"2.5 fold enrichment (6-mer frequency, TF over GST control)"
same,binding signal,ELK4,"2.19 fold enrichment (6-mer frequency, TF over GST control)"
same,binding signal,ETV2,"2.51 fold enrichment (6-mer frequency, TF over GST control)"
same,binding signal,ELF3,"2.27 fold enrichment (6-mer frequency, TF over GST control)"
same,binding signal,CRX,"1.26 fold enrichment (6-mer frequency, TF over GST control)"
same,binding signal,ETV1,"2.55 fold enrichment (6-mer frequency, TF over GST control)"
